# In PubChem BioAssay (NCI):
# Compounds without any hit were thinned out: in the full panel of roughly 79,000, 15% have a hit. Values without a mark were called inactive. Active and inactive are the calls of the source. Cut-off read from the data, not from the text of the source: active = growth inhibition above about 70%; inactive = the rest.
# Experiments:
# [1] = NCI Yeast Anticancer Drug Screen. Data for the wt1 strain (AID 149);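 note: 0% = growth of vehicle-treated wt1 cultures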; settings: S. cerevisiae wt1 strain (SPY 50644) growth inhibition, active compounds read high
# Outline: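 Each compound is tested on wt1 yeast and the loss of growth versus vehicle gives the inhibition value.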
# [2] = NCI Yeast Anticancer Drug Screen. Data for the rad50EPP+ strain (AID 151);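 note: 0% = growth of vehicle-treated control cultures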; settings: S. cerevisiae rad50 mutant strain, active compounds read high
# Outline: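 Measured: growth inhibition of rad50EPP+ yeast. Reference: vehicle-treated controls. Screen uses strains with defined genetic alterations in DNA damage repair or cell cycle control.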
# [3] = NCI Yeast Anticancer Drug Screen. Data for the mgt1 strain (AID 153); settings: S. cerevisiae mgt1 mutant growth inhibition, active compounds read high
# Outline: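 Compounds were applied to mgt1 mutant yeast, and growth was then compared against vehicle-treated control cultures to give percent inhibition.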
# [4] = NCI Yeast Anticancer Drug Screen. Data for the rad50 strain (AID 155);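 note: 0% = growth of vehicle-only cultures of the same strain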; settings: S. cerevisiae rad50 strain growth inhibition, active compounds read high
# Outline: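 Vehicle-treated cultures provide the reference for the growth inhibition reported for compound-exposed, repair-deficient yeast.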
# [5] = NCI Yeast Anticancer Drug Screen. Data for the mec2-1 strain (AID 157); settings: S. cerevisiae mec2-1 strain, active compounds read high
# Outline: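 Compounds were applied to mec2-1 yeast cells. Their growth was then compared with that of vehicle-treated cultures to give growth inhibition.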
# [6] = NCI Yeast Anticancer Drug Screen. Data for the rad14 strain (AID 159);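 note: 0% = growth of vehicle-treated control cultures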; settings: S. cerevisiae rad14 strain growth inhibition, active compounds read high
# Outline: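 Inhibition of growth is reported for a repair-deficient yeast mutant following compound treatment, calculated relative to cultures that received vehicle.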
# [7] = NCI Yeast Anticancer Drug Screen. Data for the sgs1 mgt1 strain (AID 161);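 note: 0% = growth of cultures given vehicle only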; settings: S. cerevisiae sgs1 mgt1 strain, active compounds read high
# Outline: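 Compounds are added to genetically altered yeast, and growth is compared with cultures given vehicle alone to give percent inhibition.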
# [8] = NCI Yeast Anticancer Drug Screen. Data for the CLN2oe strain (AID 163);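 note: 0% = growth of vehicle-only control cultures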; settings: S. cerevisiae CLN2oe strain, active compounds read high
# Outline: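 Cells of an engineered yeast line with disturbed cell-cycle regulation are treated with compound. Inhibition of growth is then calculated relative to the vehicle-treated reference.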
# [9] = NCI Yeast Anticancer Drug Screen. Data for the cln2 rad14 strain (AID 165);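 note: 0% = growth equal to vehicle treated cultures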; settings: S. cerevisiae cln2 rad14 strain, active compounds read high
# Outline: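 Strain: cln2 rad14 yeast, altered in cell cycle control and DNA damage repair. Read-out: growth inhibition vs vehicle.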
# [10] = NCI Yeast Anticancer Drug Screen. Data for the bub3 strain (AID 167); settings: S. cerevisiae bub3 mutant strain, active compounds read high
# Outline: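 Mutant yeast screening strain plus compound; vehicle-treated cultures serve as the 0% inhibition reference.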
# [11] = NCI Yeast Anticancer Drug Screen. Data for the wt2 strain (AID 169); settings: S. cerevisiae wt2 strain growth inhibition, active compounds read high
# Outline: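 Growth of compound-treated yeast is measured and expressed as inhibition relative to vehicle-only controls.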
# [12] = NCI Yeast Anticancer Drug Screen. Data for the mlh1 strain (AID 171);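 note: 0% = growth of vehicle-treated control cultures of the same strain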; settings: S. cerevisiae mlh1 strain growth inhibition, active compounds read high
# Outline: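 Test agents were incubated with yeast bearing a defined DNA damage repair or cell cycle control alteration; values are growth inhibition normalised to vehicle-treated cultures.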
# [13] = NCI Yeast Anticancer Drug Screen. Data for the sgs1 strain (AID 173);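 note: 0% = growth of vehicle-only control cultures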; settings: S. cerevisiae sgs1 mutant, active compounds read high
# Outline: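 Strain with an altered DNA repair or cell cycle pathway exposed to compound. Growth then measured. Value = inhibition versus vehicle control.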
# [14] = NCI Yeast Anticancer Drug Screen. Data for the mlh1 rad18 strain (AID 175); settings: S. cerevisiae mlh1 rad18 strain growth inhibition, active compounds read high
# Outline: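 A repair-deficient yeast strain is exposed to test compound, and growth is scored relative to vehicle-treated controls.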
# [15] = NCI Yeast Anticancer Drug Screen. Data for the rad18 strain (AID 177); settings: S. cerevisiae rad18 mutant growth inhibition, active compounds read high
# Outline: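 DNA-repair-defective yeast; compound treatment; growth inhibition scored against vehicle.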
# [16] = at 5.0 µM (retest, dose inferred, filed as 0.5)
# [17] = at 50.0 µM (retest, dose inferred, filed as 5.0)
compound,measurement,setting,value
CC(C)/C(Cl)=N\OC(=O)Nc1ccccc1F,growth inhibition,[1]; at 1.2 µM,1%
same,growth inhibition,[1]; at 3.7 µM,4%
same,growth inhibition,[1]; at 11.0 µM,9%
same,growth inhibition,[1]; at 33.0 µM,17%
same,growth inhibition,[1]; at 100.0 µM,18%
same,growth inhibition,[2]; at 1.2 µM,18%
same,growth inhibition,[2]; at 3.7 µM,28%
same,growth inhibition,[2]; at 11.0 µM,46%
same,growth inhibition,[2]; at 33.0 µM,59%
same,growth inhibition,[2]; at 100.0 µM,46%
same,growth inhibition,[3]; at 1.2 µM,0%
same,growth inhibition,[3]; at 3.7 µM,6%
same,growth inhibition,[3]; at 11.0 µM,21%
same,growth inhibition,[3]; at 33.0 µM,23%
same,growth inhibition,[3]; at 100.0 µM,21%
same,growth inhibition,[4]; at 1.2 µM,9%
same,growth inhibition,[4]; at 3.7 µM,17%
same,growth inhibition,[4]; [16],2%
same,growth inhibition,[4]; at 11.0 µM,21%
same,growth inhibition,[4]; at 33.0 µM,43%
same,growth inhibition,[4]; [17],85% (active)
same,growth inhibition,[4]; at 50.0 µM,-7.75%
same,growth inhibition,[4]; at 100.0 µM,40%
same,growth inhibition,[5]; at 1.2 µM,11%
same,growth inhibition,[5]; at 3.7 µM,17%
same,growth inhibition,[5]; [16],-1%
same,growth inhibition,[5]; at 11.0 µM,23%
same,growth inhibition,[5]; at 33.0 µM,31%
same,growth inhibition,[5]; [17],86% (active)
same,growth inhibition,[5]; at 50.0 µM,76% (active)
same,growth inhibition,[5]; at 100.0 µM,31%
same,growth inhibition,[6]; at 1.2 µM,6%
same,growth inhibition,[6]; at 3.7 µM,14%
same,growth inhibition,[6]; at 11.0 µM,9%
same,growth inhibition,[6]; at 33.0 µM,23%
same,growth inhibition,[6]; at 100.0 µM,26%
same,growth inhibition,[7]; [16],-38%
same,growth inhibition,[7]; [17],82% (active)
same,growth inhibition,[7]; at 50.0 µM,62.5%
same,growth inhibition,[8]; at 1.2 µM,15%
same,growth inhibition,[8]; at 3.7 µM,14%
same,growth inhibition,[8]; at 11.0 µM,19%
same,growth inhibition,[8]; at 33.0 µM,19%
same,growth inhibition,[8]; at 100.0 µM,23%
same,growth inhibition,[9]; [16],23%
same,growth inhibition,[9]; [17],37%
same,growth inhibition,[9]; at 50.0 µM,35.1%
same,growth inhibition,[10]; at 1.2 µM,55%
same,growth inhibition,[10]; at 3.7 µM,83% (active)
same,growth inhibition,[10]; [16],49%
same,growth inhibition,[10]; at 11.0 µM,92% (active)
same,growth inhibition,[10]; at 33.0 µM,93% (active)
same,growth inhibition,[10]; [17],98% (active)
same,growth inhibition,[10]; at 50.0 µM,82% (active)
same,growth inhibition,[10]; at 100.0 µM,94% (active)
same,growth inhibition,[11]; at 1.2 µM,0%
same,growth inhibition,[11]; at 3.7 µM,5%
same,growth inhibition,[11]; at 11.0 µM,15%
same,growth inhibition,[11]; at 33.0 µM,41%
same,growth inhibition,[11]; at 100.0 µM,29%
same,growth inhibition,[12]; at 1.2 µM,3%
same,growth inhibition,[12]; at 3.7 µM,5%
same,growth inhibition,[12]; at 11.0 µM,14%
same,growth inhibition,[12]; at 33.0 µM,22%
same,growth inhibition,[12]; at 100.0 µM,20%
same,growth inhibition,[13]; at 1.2 µM,6%
same,growth inhibition,[13]; at 3.7 µM,13%
same,growth inhibition,[13]; at 11.0 µM,34%
same,growth inhibition,[13]; at 33.0 µM,60%
same,growth inhibition,[13]; at 100.0 µM,49%
same,growth inhibition,[14]; [16],-15%
same,growth inhibition,[14]; [17],66%
same,growth inhibition,[14]; at 50.0 µM,58.9%
same,growth inhibition,[15]; at 1.2 µM,-6%
same,growth inhibition,[15]; at 3.7 µM,3%
same,growth inhibition,[15]; at 11.0 µM,17%
same,growth inhibition,[15]; at 33.0 µM,43%
same,growth inhibition,[15]; at 100.0 µM,41%
